Columns and labels:
[1] = biological target: ALK tyrosine kinase receptor (Homo sapiens) (UniProt Q9UM73); conditions: at 10 µM
[2] = biological target: T1, Activin receptor type-1B (Homo sapiens) (UniProt P36896); conditions: at 1 µM
T1 sequence (whole entry): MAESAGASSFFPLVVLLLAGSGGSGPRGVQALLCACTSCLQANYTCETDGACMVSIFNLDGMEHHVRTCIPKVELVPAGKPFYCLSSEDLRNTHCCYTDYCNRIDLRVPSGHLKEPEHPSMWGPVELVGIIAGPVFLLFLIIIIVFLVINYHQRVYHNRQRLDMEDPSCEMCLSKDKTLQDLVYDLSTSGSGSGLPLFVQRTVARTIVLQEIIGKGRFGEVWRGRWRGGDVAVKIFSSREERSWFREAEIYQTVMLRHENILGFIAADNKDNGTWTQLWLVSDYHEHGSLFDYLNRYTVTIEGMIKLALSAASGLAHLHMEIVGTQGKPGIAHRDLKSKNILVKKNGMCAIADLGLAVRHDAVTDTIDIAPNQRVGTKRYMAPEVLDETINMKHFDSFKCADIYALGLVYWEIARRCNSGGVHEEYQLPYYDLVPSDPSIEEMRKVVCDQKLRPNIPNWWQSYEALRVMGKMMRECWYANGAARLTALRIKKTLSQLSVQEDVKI

[3] = biological target: T1, Activin receptor type-1B (Homo sapiens); conditions: at 10 µM
[4] = biological target: T2, AMP-activated protein kinase (AMPK) alpha-1/beta-1/gamma-1 (Homo sapiens) (UniProt P54619+Q9Y478+Q13131); conditions: at 1 µM
T2 sequence (P54619 whole entry): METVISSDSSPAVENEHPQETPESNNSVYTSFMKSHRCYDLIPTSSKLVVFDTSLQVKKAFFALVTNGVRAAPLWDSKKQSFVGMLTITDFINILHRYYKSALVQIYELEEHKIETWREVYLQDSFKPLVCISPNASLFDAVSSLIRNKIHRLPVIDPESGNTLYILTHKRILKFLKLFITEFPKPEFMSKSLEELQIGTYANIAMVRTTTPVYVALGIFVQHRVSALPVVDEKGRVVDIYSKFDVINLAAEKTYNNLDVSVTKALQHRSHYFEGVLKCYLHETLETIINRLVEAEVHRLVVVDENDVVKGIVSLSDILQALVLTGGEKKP
T2 sequence (Q13131 whole entry partner): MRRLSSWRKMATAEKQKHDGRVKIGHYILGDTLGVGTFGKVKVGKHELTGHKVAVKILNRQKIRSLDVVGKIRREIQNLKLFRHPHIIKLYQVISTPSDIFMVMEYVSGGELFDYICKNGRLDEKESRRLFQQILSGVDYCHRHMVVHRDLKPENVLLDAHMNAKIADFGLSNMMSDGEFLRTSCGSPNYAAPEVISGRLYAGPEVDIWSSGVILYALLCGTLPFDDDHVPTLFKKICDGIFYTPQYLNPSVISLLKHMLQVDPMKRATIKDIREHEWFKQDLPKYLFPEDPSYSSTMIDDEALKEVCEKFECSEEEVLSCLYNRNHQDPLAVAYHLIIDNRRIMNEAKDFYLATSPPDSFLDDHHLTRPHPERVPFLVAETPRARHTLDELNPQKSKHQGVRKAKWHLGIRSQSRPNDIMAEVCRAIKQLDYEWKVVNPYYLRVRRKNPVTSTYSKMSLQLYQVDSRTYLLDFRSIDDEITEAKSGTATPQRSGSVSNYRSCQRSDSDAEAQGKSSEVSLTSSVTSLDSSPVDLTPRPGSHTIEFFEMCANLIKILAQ
T2 sequence (Q9Y478 2-270 partner limits assumed): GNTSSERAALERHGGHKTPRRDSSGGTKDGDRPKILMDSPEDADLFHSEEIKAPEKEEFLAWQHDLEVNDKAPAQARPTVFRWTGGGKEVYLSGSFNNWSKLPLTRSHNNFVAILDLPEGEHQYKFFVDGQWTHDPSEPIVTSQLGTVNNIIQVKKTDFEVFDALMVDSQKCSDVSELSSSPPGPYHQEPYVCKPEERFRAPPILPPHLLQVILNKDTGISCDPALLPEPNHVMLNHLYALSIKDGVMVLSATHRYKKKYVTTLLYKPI

[5] = biological target: T2, AMP-activated protein kinase (AMPK) alpha-1/beta-1/gamma-1 (Homo sapiens); conditions: at 10 µM
[6] = biological target: T3, AMP-activated protein kinase, AMPK (Homo sapiens) (UniProt P54646+O43741+P54619+Q9UGJ0+Q9Y478+Q13131+Q9UGI9); conditions: at 1 µM
[7] = biological target: T3, AMP-activated protein kinase, AMPK (Homo sapiens); conditions: at 10 µM
[8] = biological target: T4, NUAK family SNF1-like kinase 1 (Homo sapiens) (UniProt O60285); conditions: at 1 µM
T4 sequence (whole entry): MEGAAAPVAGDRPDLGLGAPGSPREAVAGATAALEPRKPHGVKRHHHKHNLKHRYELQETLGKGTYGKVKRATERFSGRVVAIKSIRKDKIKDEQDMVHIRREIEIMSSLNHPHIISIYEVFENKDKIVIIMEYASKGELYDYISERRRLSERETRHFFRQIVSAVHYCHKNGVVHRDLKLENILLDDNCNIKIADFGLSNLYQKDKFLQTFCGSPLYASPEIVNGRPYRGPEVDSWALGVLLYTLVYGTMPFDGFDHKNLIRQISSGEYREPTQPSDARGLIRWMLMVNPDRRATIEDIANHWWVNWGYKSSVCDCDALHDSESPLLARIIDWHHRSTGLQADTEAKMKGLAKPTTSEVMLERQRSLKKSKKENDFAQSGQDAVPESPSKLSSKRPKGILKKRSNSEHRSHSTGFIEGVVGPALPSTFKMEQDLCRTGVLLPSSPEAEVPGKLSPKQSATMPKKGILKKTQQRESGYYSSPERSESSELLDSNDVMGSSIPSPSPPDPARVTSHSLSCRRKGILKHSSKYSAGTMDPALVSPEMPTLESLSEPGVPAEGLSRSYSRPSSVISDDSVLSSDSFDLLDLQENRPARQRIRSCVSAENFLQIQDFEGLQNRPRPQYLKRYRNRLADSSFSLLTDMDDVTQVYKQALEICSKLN

[9] = biological target: T4, NUAK family SNF1-like kinase 1 (Homo sapiens); conditions: at 10 µM
[10] = biological target: T5, Mitogen-activated protein kinase kinase kinase 5 (Homo sapiens) (UniProt Q99683); conditions: at 1 µM
T5 sequence (whole entry): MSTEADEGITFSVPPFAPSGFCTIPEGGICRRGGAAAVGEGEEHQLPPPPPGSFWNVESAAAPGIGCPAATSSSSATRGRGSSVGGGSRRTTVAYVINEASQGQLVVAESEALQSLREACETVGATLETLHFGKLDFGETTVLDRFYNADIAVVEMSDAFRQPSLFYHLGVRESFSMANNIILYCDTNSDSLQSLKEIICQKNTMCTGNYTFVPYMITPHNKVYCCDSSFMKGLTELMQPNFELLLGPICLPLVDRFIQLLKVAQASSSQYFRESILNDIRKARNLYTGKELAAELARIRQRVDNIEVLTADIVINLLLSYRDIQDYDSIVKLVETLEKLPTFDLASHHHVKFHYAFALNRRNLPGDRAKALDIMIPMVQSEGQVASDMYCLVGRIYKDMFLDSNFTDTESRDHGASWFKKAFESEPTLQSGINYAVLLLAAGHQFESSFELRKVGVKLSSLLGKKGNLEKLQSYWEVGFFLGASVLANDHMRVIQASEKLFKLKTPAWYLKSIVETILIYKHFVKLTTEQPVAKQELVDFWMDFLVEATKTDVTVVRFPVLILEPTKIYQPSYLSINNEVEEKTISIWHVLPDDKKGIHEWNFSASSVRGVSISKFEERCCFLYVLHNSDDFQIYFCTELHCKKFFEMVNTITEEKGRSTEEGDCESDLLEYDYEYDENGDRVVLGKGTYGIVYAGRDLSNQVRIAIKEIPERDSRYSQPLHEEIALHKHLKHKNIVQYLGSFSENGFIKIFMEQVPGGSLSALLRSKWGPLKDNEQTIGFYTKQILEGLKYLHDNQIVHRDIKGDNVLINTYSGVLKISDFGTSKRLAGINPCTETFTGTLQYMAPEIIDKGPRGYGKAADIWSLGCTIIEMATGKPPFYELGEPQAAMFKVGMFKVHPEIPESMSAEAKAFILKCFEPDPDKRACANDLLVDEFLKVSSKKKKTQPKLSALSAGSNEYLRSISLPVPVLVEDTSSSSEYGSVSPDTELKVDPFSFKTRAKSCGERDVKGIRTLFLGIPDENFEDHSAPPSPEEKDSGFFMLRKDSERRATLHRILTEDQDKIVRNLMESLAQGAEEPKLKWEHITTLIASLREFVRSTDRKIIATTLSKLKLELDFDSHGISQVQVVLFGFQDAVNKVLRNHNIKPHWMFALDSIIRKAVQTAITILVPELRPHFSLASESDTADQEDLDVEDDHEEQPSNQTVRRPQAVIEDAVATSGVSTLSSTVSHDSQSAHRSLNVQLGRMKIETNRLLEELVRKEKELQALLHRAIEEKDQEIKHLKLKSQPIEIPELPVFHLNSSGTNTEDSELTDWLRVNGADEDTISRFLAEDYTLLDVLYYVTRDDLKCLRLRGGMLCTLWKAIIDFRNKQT

Sequence of ALK tyrosine kinase receptor (Homo sapiens) (Q9UM73 19-1620 limits assumed): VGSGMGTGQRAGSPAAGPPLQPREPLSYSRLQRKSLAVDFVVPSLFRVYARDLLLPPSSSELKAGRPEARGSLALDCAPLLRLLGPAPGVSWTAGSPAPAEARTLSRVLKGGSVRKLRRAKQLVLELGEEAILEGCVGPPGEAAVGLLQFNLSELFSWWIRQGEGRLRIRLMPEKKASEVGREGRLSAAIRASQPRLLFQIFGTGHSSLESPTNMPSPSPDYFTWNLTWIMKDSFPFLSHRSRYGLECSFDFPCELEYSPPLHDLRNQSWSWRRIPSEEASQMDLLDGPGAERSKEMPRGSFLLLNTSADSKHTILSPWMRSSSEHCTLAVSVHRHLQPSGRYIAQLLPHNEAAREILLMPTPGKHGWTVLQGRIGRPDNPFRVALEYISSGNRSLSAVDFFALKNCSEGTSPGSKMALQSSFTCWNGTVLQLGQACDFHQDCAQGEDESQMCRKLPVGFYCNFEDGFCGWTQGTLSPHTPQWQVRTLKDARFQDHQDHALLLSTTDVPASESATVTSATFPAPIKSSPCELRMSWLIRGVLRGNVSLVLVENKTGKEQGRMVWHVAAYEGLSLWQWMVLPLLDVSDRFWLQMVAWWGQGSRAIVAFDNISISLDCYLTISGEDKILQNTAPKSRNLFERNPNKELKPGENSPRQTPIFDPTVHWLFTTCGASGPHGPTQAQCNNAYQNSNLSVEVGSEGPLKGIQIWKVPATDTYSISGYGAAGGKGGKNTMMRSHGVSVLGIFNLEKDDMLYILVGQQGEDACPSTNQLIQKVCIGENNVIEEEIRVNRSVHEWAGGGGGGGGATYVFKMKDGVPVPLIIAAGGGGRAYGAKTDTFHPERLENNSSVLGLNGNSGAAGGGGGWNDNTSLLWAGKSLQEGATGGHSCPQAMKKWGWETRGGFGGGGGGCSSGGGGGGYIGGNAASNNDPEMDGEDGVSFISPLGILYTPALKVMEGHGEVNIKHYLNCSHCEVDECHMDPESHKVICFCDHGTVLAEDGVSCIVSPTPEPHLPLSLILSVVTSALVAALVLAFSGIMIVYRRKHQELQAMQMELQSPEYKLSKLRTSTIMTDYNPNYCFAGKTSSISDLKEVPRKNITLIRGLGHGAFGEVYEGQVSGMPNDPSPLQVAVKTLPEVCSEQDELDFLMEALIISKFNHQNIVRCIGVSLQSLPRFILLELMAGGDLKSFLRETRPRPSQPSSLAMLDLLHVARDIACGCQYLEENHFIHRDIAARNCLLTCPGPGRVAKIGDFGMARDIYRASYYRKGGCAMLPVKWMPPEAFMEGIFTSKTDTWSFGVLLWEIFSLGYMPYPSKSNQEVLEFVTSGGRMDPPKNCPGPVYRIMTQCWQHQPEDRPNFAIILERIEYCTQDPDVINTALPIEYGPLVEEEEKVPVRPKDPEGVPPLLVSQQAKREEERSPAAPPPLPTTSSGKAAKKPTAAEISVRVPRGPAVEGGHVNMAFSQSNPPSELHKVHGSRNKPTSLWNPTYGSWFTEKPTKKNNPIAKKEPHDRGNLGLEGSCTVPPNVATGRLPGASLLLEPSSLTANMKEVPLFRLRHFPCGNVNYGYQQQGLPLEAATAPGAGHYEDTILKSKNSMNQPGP

Compound | residual activity [1] [%] | residual activity [2] [%] | residual activity [3] [%] | residual activity [4] [%] | residual activity [5] [%] | residual activity [6] [%] | residual activity [7] [%] | residual activity [8] [%] | residual activity [9] [%] | residual activity [10] [%]
CCOc1cc2ncnc(Nc3cccc(Br)c3)c2cc1OCC | 39 | 125 | 91 | 84 | 57 | 79 | 57 | 87 | 57 | 115
O=C1NC(=O)c2cc(Nc3ccc(F)cc3)c(Nc3ccc(F)cc3)cc21 | 42 | 129 | 88 | 93 | 73 | 92 | 66 | 101 | 75 | 110
O=C1NC(=O)/C(=C/c2ccc3c(c2)OC(F)(F)O3)S1 | 77 | 127 | 102 | 81 | 66 | 96 | 70 | 91 | 87 | 85
O=C1Nc2cc(Br)ccc2/C1=C1/Nc2ccccc2/C1=N\O | 10 | 109 | 96 | 2 | 10 | 1 | 10 | 11 | 18 | 91
Cc1cc(Nc2nc(-c3ccccc3)nc3ccccc23)n[nH]1 | 15 | 96 | 76 | 15 | 3 | 5 | 3 | 3 | -1 | 94
O=C1c2ccccc2-[n+]2ccc3c([nH]c4ccccc43)c21 | 83 | 110 | 114 | 95 | 94 | 101 | 93 | 97 | 83 | 89
COc1ccc(CNc2nc(N(CCO)CCO)nc3c2ncn3C(C)C)cc1 | 61 | 97 | 118 | 97 | 80 | 86 | 88 | 107 | 77 | 95
Nc1ccc2ncnc(NCCc3ccc(Oc4ccccc4)cc3)c2c1 | 67 | 102 | 103 | 51 | 28 | 65 | 42 | 108 | 23 | 87
Oc1ccc(Nc2nc(-c3ccc(Cl)cc3)cs2)cc1 | 62 | 104 | 110 | 105 | 90 | 119 | 100 | 107 | 84 | 96
O=Nc1c(-c2c(O)[nH]c3ccccc23)[nH]c2ccccc12 | 18 | 104 | 72 | 2 | 0 | 1 | 3 | 4 | 7 | 52
COc1cccc(-c2cc(=O)c3ccccc3o2)c1N | 83 | 111 | 108 | 101 | 96 | 98 | 94 | 109 | 93 | 119
O=C(O)c1ccc2c3c1cccc3c(=O)n1c3ccccc3nc21 | 49 | 110 | 108 | 34 | 6 | 37 | 13 | 73 | 28 | 90
O=[N+]([O-])c1ccc(-c2nc(-c3ccc(F)cc3)c(-c3ccncc3)[nH]2)cc1 | 65 | 38 | 35 | 97 | 94 | 91 | 91 | 103 | 89 | 96
CN(C)c1ccc(/C=C2\C(=O)Nc3ccccc32)cc1 | 27 | 127 | 105 | 92 | 50 | 97 | 56 | 93 | 80 | 92
COc1cc2ncnc(Nc3ccc(O)c(Br)c3)c2cc1OC | 3 | 111 | 85 | 82 | 37 | 93 | 52 | 78 | 36 | 77
NC(=O)c1ccc2[nH]c(-c3ccc(Oc4ccc(Cl)cc4)cc3)nc2c1 | 87 | 111 | 97 | 72 | 32 | 71 | 40 | 98 | 85 | 80
Cn1cc(/C=C2\C(=O)Nc3ccc(S(N)(=O)=O)cc32)c2ccccc21 | 31 | 118 | 104 | 9 | 4 | 9 | 4 | 18 | 11 | 29

Compound | residual activity [1] [%] | residual activity [2] [%] | residual activity [3] [%] | residual activity [4] [%] | residual activity [5] [%] | residual activity [6] [%] | residual activity [7] [%] | residual activity [8] [%] | residual activity [9] [%] | residual activity [10] [%]
COc1cc2ncnc(N3CCN(C(=O)Nc4ccc(Oc5ccccc5)cc4)CC3)c2cc1OC | 49 | 104 | 97 | 79 | 97 | 99 | 101 | 107 | 82 | 79
Ic1cccc(CSc2nnc(-c3ccncc3)o2)c1 | 68 | 98 | 105 | 35 | 25 | 45 | 32 | 105 | 60 | 80
CNc1cc2c(Nc3cccc(Br)c3)ncnc2cn1 | 72 | 121 | 116 | 100 | 80 | 91 | 86 | 100 | 80 | 103
Nc1nc(Nc2ccc(S(N)(=O)=O)cc2)nn1C(=S)Nc1c(F)cccc1F | 1 | 7 | -4 | -2 | -1 | -3 | 0 | 1 | 0 | 1
Cn1cnc2cc3c(Nc4cccc(Br)c4)ncnc3cc21 | 59 | 123 | 82 | 90 | 69 | 102 | 65 | 99 | 80 | 113
Cn1nc2c3c(cccc31)C(=O)c1ccccc1-2 | 45 | 104 | 109 | 91 | 73 | 81 | 85 | 57 | 31 | 71
CC(C)n1cnc2/c(=N/c3cccc(Cl)c3)nc(NCCO)[nH]c21 | 52 | 103 | 120 | 76 | 30 | 88 | 45 | 75 | 29 | 90
CO[C@H]1[C@@H](OC)C[C@H](C)[C@@H](OC)C2=CC(=O)C=C(NC(=O)/C(C)=C/C=C/[C@H](OC)[C@@H](OC(N)=O)/C(C)=C/[C@@H]1C)C2=O | 50 | 112 | 112 | 94 | 78 | 92 | 78 | 93 | 94 | 88
N#CCCc1ccc2c(c1)-c1[nH]c3ccc([N+](=O)[O-])cc3c1CC(=O)N2 | 45 | 67 | 23 | 57 | 29 | 27 | 17 | 10 | 8 | 
Cc1cccc(-c2[nH]c(C(C)(C)C)nc2-c2ccc3c(c2)OCO3)n1 | 102 | 1 | -6 | 102 | 83 | 106 | 78 | 102 | 88 | 83
CC#CC(=O)Nc1cc2c(Nc3ccc(F)c(Cl)c3)ncnc2cn1 | 81 | 137 | 99 | 99 | 84 | 79 | 74 | 95 | 86 | 104
O=C(Nc1cccc(Nc2nccc(Nc3cccc(C(F)(F)F)c3)n2)c1)C1CC1 | 48 | 106 | 69 | 96 | 81 | 88 | 83 | 26 | 41 | 89
CC(=O)O/N=C1\C(=C2\C(=O)Nc3cc(Br)ccc32)Nc2ccccc21 | 40 | 100 | 119 | 60 | 9 | 46 | 11 | 56 | 19 | 92
c1ccc(-c2n[nH]cc2-c2ccnc3ccccc23)nc1 | 105 | -3 | -4 | 86 | 76 | 101 | 81 | 99 | 90 | 98
O=C(Nc1cccc(Nc2cc(Nc3cccc(C(F)(F)F)c3)ncn2)c1)C1CC1 | 22 | 126 | 124 | 97 | 73 | 103 | 74 | 90 | 127 | 104
Oc1c2ccccc2c2c3c(cccc13)N=N2 | 29 | 86 | 84 | 64 | 24 | 69 | 28 | 28 | 17 | 36

— ChEMBL document CHEMBL2218924, “A broad activity screen in support of a chemogenomic map for kinase signalling research and drug discovery” (Biochem J, 2013)
